# Compound activity: PubChem, National Center for Advancing Translational Sciences (NCATS)
# Compounds with a hit are over-represented: about 0.87% of the library has one in this group of screens.
# FEN1 inh – human FEN1 inhibition | Recombinant FEN1 flap cleavage, fluorescence, 15 min | Potency, µM (doses to about 114 µM), usual class: inhibitors | 390,000 compounds, 0.35% hits | AID 588795; note: nearly all actives have a fitted effect of over 65% in size
# Target sequence (P39748 whole entry, looked up): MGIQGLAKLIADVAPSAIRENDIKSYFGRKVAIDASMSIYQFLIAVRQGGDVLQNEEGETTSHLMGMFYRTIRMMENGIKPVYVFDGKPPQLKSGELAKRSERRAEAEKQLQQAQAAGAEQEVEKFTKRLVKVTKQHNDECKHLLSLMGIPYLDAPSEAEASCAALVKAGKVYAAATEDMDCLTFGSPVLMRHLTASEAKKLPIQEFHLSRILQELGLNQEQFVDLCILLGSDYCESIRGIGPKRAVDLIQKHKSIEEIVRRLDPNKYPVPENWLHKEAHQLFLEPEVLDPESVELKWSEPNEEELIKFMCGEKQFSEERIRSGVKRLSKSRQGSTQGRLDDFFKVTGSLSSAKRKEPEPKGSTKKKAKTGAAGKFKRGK
#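 Recombinant FEN1 (10 nM) was preincubated with pin-transferred compounds for 15 min at room temperature, then flap DNA substrate (50 nM final) was added. Plates were read at 0 and 15 min, and normalized concentration–response data were fitted to a four-parameter Hill equation.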
# BLM helicase inh – blocks DNA unwinding by human BLM helicase | P54132 | Potency, µM (titrated, usually from 56.1 µM), actives largely listed as inhibitors | recombinant BLM DNA unwinding, fluorescence dequenching | 350,000 compounds, 0.2% hits | AID 2528; note: nearly all actives have a fitted effect of over 35% in size
# APEX1 inh – inhibitors of human APE1 endonuclease; 350,000 compounds, 0.35% hits; recombinant APE1, TAMRA/BHQ-2 abasic DNA cleavage fluorescence; Potency, µM (top dose mostly 65.8 µM), hits mostly inhibitors; P27695; note: nearly all actives have a fitted effect of over 55% in size
# Target sequence (P27695 whole entry, looked up): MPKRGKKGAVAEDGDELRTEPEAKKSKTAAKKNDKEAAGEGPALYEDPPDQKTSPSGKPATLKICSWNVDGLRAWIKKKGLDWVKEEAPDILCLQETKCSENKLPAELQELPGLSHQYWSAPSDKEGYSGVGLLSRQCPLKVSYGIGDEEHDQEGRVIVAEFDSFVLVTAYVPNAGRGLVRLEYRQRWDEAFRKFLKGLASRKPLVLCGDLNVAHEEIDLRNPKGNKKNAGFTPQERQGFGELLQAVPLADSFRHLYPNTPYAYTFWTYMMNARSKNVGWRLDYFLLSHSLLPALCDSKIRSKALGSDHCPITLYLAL
#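 Readout is kinetic fluorescence (ex 525, em 598 nm) from cleavage of 50 nM TAMRA/BHQ-2 THF abasic duplex by 0.75 nM APE1, compound added 15 min beforehand at RT.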
# WRN helicase inh – inhibitors of human WRN helicase. Q14191. WRN helicase unwinding, fluorescent forked duplex, kinetic. Potency, µM (series often up to 114 µM), hits mostly inhibitors. 360,000 compounds, 0.46% hits; note: nearly all actives have a fitted effect of over 55% in size
#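 Screening of the MLSMR collection measured strand separation of a quenched forked DNA duplex (100 nM) by 20 nM WRN with 2 mM ATP, all final. Compounds were preincubated with enzyme 15 min at room temperature.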
# RECQ1 inh-1 – RECQ1 (human) helicase inhibition; RECQ1 DNA unwinding, red fluorescence kinetic read; P46063; 240,000 compounds, 0.54% hits; AID 2549; Potency, µM (series often up to 57.3 µM), hits mostly inhibitors; note: nearly all actives have a fitted effect of over 30% in size
#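 RECQ1T1 50 nM; forked duplex (20 bp + 30-nt ss tails) 200 nM, ATP 2 mM final; pH 8.0, 2 mM MgCl2, 2.5 ug/ml poly(dI-dC); 15 min compound preincubation; discontinuous kinetic read over 2 h at RT.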
# RECQ1 conf – confirmation of human RECQ1 helicase inhibitors | shares compounds with RECQ1 inh-1 | RECQ1 helicase DNA unwinding, fluorescence | Potency, µM (series often up to 229 µM), hits mostly inhibitors | 610 compounds, 28% hits | AID 2708; note: nearly all actives have a fitted effect of over 45% in size
# ADP FP counter – ADP displacement flagged in RECQ1 inhibitor counter-screen | shares compounds with RECQ1 inh-1 | ADP fluorescence polarization displacement counterscreen | Potency, µM (series often up to 228 µM), most hits filed as inhibitors | 530 compounds, 27% hits; note: nearly all actives have a fitted effect of over 45% in size
# RECQ1 inh-2 – RECQ1 helicase inhibition confirmed, round 2; AID 504841; shares compounds with RECQ1 inh-1; 1,100 compounds, 15% hits; recombinant RECQ1 DNA unwinding, red fluorescence; Potency, µM (series often up to 119 µM), most hits filed as inhibitors; note: nearly all actives have a fitted effect of over 50% in size
# Hits are given with their value; 0 = inactive; ? = inconclusive; - = no result given; [ ] = remark or other dose. Calls come from the whole dose curve; as a rule, active = well fitted curve in the direction sought with a large enough effect; inconclusive = small, poorly fitted or top-dose-only effect, or another doubt; inactive = no such curve, though single readings can be large; an effect the other way counts as inactive or inconclusive.
SMILES,FEN1 inh,BLM helicase inh,APEX1 inh,WRN helicase inh,RECQ1 inh-1,RECQ1 conf,ADP FP counter,others
COCCn1c(N)c(S(=O)(=O)c2cccs2)c2nc3ccccc3nc21,0,?,0,0,0,-,-,
CCN(CC)C(=O)c1cn(CCC#N)nc1-c1ccc(F)cc1,0,0,?,0,39.8µM,-,-,RECQ1 inh-2=0
COC(=O)c1c(C(=O)OC)c2cccc3cc(-c4ccccc4)c4ccc1c4n32,0,0,0,0,3.98µM,-,-,RECQ1 inh-2=?
O=C(O)CN(CC(=O)O)Cc1cc2c(-c3ccccc3C(=O)O)c3cc(CN(CC(=O)O)CC(=O)O)c(=O)cc-3oc2cc1O,-,16µM,-,-,28µM,112µM,0.14µM,
c1cc(-c2noc(CCC3CCCC3)n2)ccn1,0,0,0,0,?,-,-,RECQ1 inh-2=0
CS(=O)(=O)N1Cc2ccccc2CC1C(=O)OCC(=O)NCc1ccccc1 (centres undefined),0,-,?,?,-,-,-,
CCOC(=O)c1ccc2c(c1)nc(SCC(=O)c1cc3ccccc3o1)n2CC,0,0,0,0,?,-,-,RECQ1 inh-2=?
CNc1ccc(/C=C(\CCC(=O)O)c2nc3ccccc3s2)cc1[N+](=O)[O-],0,0,35µM,?,35µM,-,-,RECQ1 inh-2=32µM
O=C(CC1N=C2c3ccccc3N=C(SCc3ccc(Cl)cc3)N2C1=O)NCc1ccco1 (centres undefined),0,0,0,0[11.6 µM],?,-,-,RECQ1 inh-2=?
O=C(CNS(=O)(=O)c1c(Cl)cccc1Cl)OCC(=O)c1ccc[nH]1,0,0,0,0[11.6 µM],?,-,-,RECQ1 inh-2=0
COc1ccc(Nc2nnc(-c3ccc(O)cc3)c3ccccc23)cc1C(N)=O,?,0,0,0,?,-,-,RECQ1 inh-2=0
O=C(O)C(Cc1ccccc1)N1C(=O)/C(=C/c2cccnc2)SC1=S (centres undefined),0,0,0,0,0,-,-,
CCOc1cc(C(=O)NCCc2csc(-c3ccc(C)cc3)n2)cc(OCC)c1OCC,0,0,-,-,-,-,-,
Cc1ccc(CN(C)c2ccc(N3CCN(C)CC3)cc2)cc1,-,-,0,-,-,-,-,
Cc1ccc(CSC2=Nc3ccccc3C3=NC(CCC(=O)NCc4ccco4)C(=O)N23)cc1 (centres undefined),0,0,0,0,0,-,-,
O=C(CSc1n[nH]c(-c2ccc(S(=O)(=O)N3CCCCC3)cc2)n1)Nc1nccs1,0,0,?,0,0,0,0,
Cc1cccc2nc(-c3cccc(NC(=O)Cc4ccccc4)c3)cn12,0,0,0,0,0,-,-,
O=[N+]([O-])c1ccc(O/N=[N+](\[O-])N2CCCC2)c([N+](=O)[O-])c1,0,-,-,-,-,-,-,
CCN(c1ccc(OC)cc1)S(=O)(=O)c1ccc2c(c1)CCN2C(=O)CCC(=O)O,0,0,0,0,0,0,0,
O=C(c1cnn2c1NC(=C1CC1)C=C2C(F)F)N(C1CCCCC1)C1CCCCC1,-,-,0,-,-,-,-,
CCC(C(=O)NC1CCC(C)CC1)n1nc(C)c2sc3ccccc3c2c1=O (centres undefined),0,0,-,-,-,-,-,
C#CCOCCOCCOCCNc1nc(N2CCN(C(=O)CCCCCCCCCCNC(=O)Cn3cc(C[C@@H](C)O)nn3)CC2)nc(N2CCN(C(=O)CCCCCCCCCCNC(=O)Cn3cc(C[C@@H](C)O)nn3)CC2)n1,0,-,0,0,-,-,-,
COc1ccc2c(c1)c[n+](C)c1c3cc(OC)c(OC)cc3ccc21,-,-,-,0,-,-,-,
Cc1cc(C)c(Nc2cc(S(=O)(=O)O)c(N)c3c2C(=O)c2ccccc2C3=O)c(C)c1,56µM,0,?,56µM,?,-,-,RECQ1 inh-2=32µM
CS(=O)(=O)N1CCN(c2ccc([N+](=O)[O-])c(NCc3ccc(Cl)cc3)c2)CC1,0,15.8µM,0,?,31.6µM,-,-,RECQ1 inh-2=?
SMILES,FEN1 inh,BLM helicase inh,APEX1 inh,WRN helicase inh,RECQ1 inh-1,RECQ1 conf,ADP FP counter,others
O=S(=O)(Nc1nc2ccccc2nc1Nc1cccc(S(=O)(=O)N2CCCCC2)c1)c1ccccc1,0,0,0,0,?,-,-,RECQ1 inh-2=?
CC(=O)c1c(O)cccc1O,-,0,0,-,0,-,-,
Cc1ccc(Cl)cc1NC(=O)C(=O)NCC(c1cccnc1)N1CCc2ccccc21 (centres undefined),0,0,-,-,-,-,-,
COc1ccc(NCc2nnc(SCC(=O)Nc3nc(-c4ccccc4)cs3)n2-c2ccccc2)cc1,0,0,0,0,0,0,?,
CCc1oc(C(=O)O)cc1COC,0,0,?,0,0,-,-,
CC(=O)Oc1ccc2c(=O)c(Oc3ccccc3)coc2c1OC(C)=O,?,0,2.2µM,?,3.5µM,-,-,RECQ1 inh-2=25µM
O=C(O)CN=C1CC(c2ccccc2)CC(=O)/C1=C(/O)CCCN1C(=O)c2ccccc2C1=O (centres undefined),0,0,0,0,0,?,0,
Cc1ccc(C(=O)c2c(C)oc3c2C(=O)C(=O)c2ccccc2-3)cc1,0,0,0,0,?,-,-,RECQ1 inh-2=56µM
COc1cc2cc3c(N)c(C(=O)NCc4ccco4)sc3nc2cc1OC,?,0,?,?,?,-,-,RECQ1 inh-2=?
CC1/C=C/C=C/C=C/C=C/C=C/C=C/C=C/C(OC2OC(C)C(O)C(N)C2O)CC2O[C@@](O)(CC(O)CC(O)C(O)CCC(O)CC(O)CC(=O)OC(C)[C@H](C)C1O)CC(O)C2C(=O)O (some centres undefined),-,0,0,-,20µM,?,0,
C#CCOCCOCCOCCNc1nc(N2CCN(C(=O)CCCCCCCCCCNC(=O)[C@H](CCCCN)n3cc(CCCC(=O)O)nn3)CC2)nc(N2CCN(C(=O)CCCCCCCCCCNC(=O)[C@H](CCCCN)n3cc(CCCC(=O)O)nn3)CC2)n1,0,-,0,0,-,-,-,
O=c1cc(CSc2ccc(Cl)cc2)[nH]c2[nH]n(-c3ccccc3)c(=O)c12,0,0,0,0,?,-,-,RECQ1 inh-2=0
CCc1nnc(NS(=O)(=O)c2ccc(NC(=S)NC(=O)/C=C/c3ccccc3)cc2)s1,0,0,?,?,?,-,-,RECQ1 inh-2=?
C/C(=N\NC(=O)c1cc(O)ccc1O)c1cccc(NC(=O)c2cccc(Cl)c2)c1,?,0,0,0[11.6 µM],-,-,-,
Cc1ccc(NC(=O)Cc2cc(C(=O)O)c3ccccc3n2)c(C)c1,0,0,0,0,0,0,0,
O=C(O)c1cccc(Cn2c(Cl)c(/C=N/NC(=O)c3ccccc3Cl)sc2=O)c1,0,0,0,0,0,-,-,
CCOc1ccc(N2C(=O)CC(Sc3ccccc3C(=O)O)C2=O)c([N+](=O)[O-])c1 (centres undefined),0,0,0,0,0,0,0,
COc1ccc(N=Nc2cc(OC)c(N)cc2OC)cc1,0,-,-,0,-,-,-,
O=C(CC(C(=O)O)P(=O)(c1ccccc1)c1ccccc1)c1ccc(Br)cc1 (centres undefined),0,0,0,0,0,0,0,
COc1ccccc1Oc1nc2c(c(=O)n(Cc3ccccc3F)c(=O)n2C)n1C,0,?,?,0,?,-,-,RECQ1 inh-2=0
Cc1ccc(CN2C(=O)c3ccccc3S(=O)(=O)c3ccc(C(=O)OCC4CCCO4)cc32)cc1 (centres undefined),0,0,-,-,-,-,-,
Cc1ccc(Cn2c(CCCNC(=O)c3ccco3)nc3ccccc32)cc1,0,0,-,-,-,-,-,
CCc1nnc(NS(=O)(=O)c2ccc(NC(=O)/C=C/C(=O)O)cc2)s1,0,0,0,0,-,-,-,
COC(=O)c1cc2c(-c3ccccc3)cc3ccccn3c-2c1C(=O)OC,?,0,0,?,?,-,-,RECQ1 inh-2=79.4µM
Cc1nn(CC(=O)NC2C(=O)N3C(C(=O)O)=C(CSc4nnnn4C)CSC23)cc1Br (centres undefined),0,0,?,0[11.6 µM],0,0,?,
CCn1c(=O)c2cc(C(=O)N(C)c3cc(C)ccc3C)sc2c2ccccc21,0,0,-,-,-,-,-,
COc1cc(C(C)=O)ccc1COc1ccc(C(=O)OCC(=O)NC2CCS(=O)(=O)C2)cc1OC (centres undefined),0,0,0,0,31.6µM,-,-,RECQ1 inh-2=0
